The values below come from PubChem BioAssay (NCI).

What all share (assay): NCI-60 one-dose screen, 48 h (100 = growth as untreated, 0 = no growth, -100 = all killed)
What all share (conditions): 10 µM unless noted

For experiment [1], the system named is SR leukemia.
Experiment [2] concerns RPMI-8226 leukemia.
The subject of experiment [3] is OVCAR-8 ovarian.
For experiment [4], the system named is OVCAR-5 ovarian.
Experiment [5] deals with OVCAR-4 ovarian.
The subject of experiment [6] is SK-OV-3 ovarian.
Experiment [7] deals with IGROV1 ovarian.
The test system of experiment [8] is OVCAR-3 ovarian.
Experiment [9] concerns HS 578T breast.
Experiment [10] deals with NCI/ADR-RES ovarian.

Compounds without any hit were thinned out: in the full panel of roughly 83,000, 20% have a hit.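 Values shown are percent growth following 48 h exposure of cells in 96-well plates to a single concentration of compound; below 10 was considered active.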 Values without a mark were called inactive. Calls of active or inactive are those of the source.

Take `CN(C)S(=O)(=O)c1cccc(C(=O)Nc2nc(-c3ccc(F)c(F)c3)cs2)c1`: the growth was 41% in [1]; 63.2% in [2]; 48.9% in experiment [3]; 86.1% in experiment [4]; 37.2% in [5]; 108% in experiment [6]. The growth in experiment [7] was 41.6%; in experiment [8], 70.8%; in experiment [9] it was 107%; in experiment [10], 22.5%.

For `C=CC(=O)N1CCN(c2cccc(Oc3nccc(Nc4nnc(-c5ccc(Br)cc5)s4)n3)c2)CC1`, the growth is 29.9% in experiment [1]; 50.4% in experiment [2]; 66% in [3]; 89.9% in experiment [4]; 88.9% in [5]; 80.2% in experiment [6]. Further, the growth in experiment [7] was 55.9%; in experiment [8] it was 19.2%; in [9], 67.5%; in [10], 48.4%.

In the case of `CCc1ccc(CCCC(=O)O)cc1`, the growth in experiment [1] was 96.2%; in experiment [2], 103%; in [3], 107%; in experiment [4], 98.3%; in [5], 104%; in [6] it was 100%. Also, the growth in experiment [7] was 105%; in experiment [8], 108%; in experiment [9] it was 101%; in experiment [10], 99.1%.

On to `COc1cc2ncnc(Nc3ccc(S(=O)(=O)Nc4cc(C)on4)cc3)c2cc1OCCCN1CCN(c2ccc(F)cc2)CC1`, for which the growth is 107% in experiment [1]; 114% in [2]; 103% in experiment [3]; 102% in experiment [4]; 116% in experiment [5]; 93% in experiment [6]. Moreover, the growth is 107% in experiment [7], 87.6% in experiment [8], 90.7% in experiment [9] and 107% in [10].

As to `O=C1NC(=C(Cl)Cl)/C(=N\S(=O)(=O)NCc2ccccc2)N1`, the growth was 65.3% in [1]; 75.6% in [2]; 94.6% in experiment [3]; 98.4% in experiment [4]; 108% in [5]; 97.1% in [6]. Moreover, the growth in experiment [7] is 102%; in [8], 105%; in [9], 122%; in experiment [10] it was 109%.

In the case of `O=C(c1ccncc1)N1N=C(c2ccc(Cl)cc2)C[C@H]1c1cn(-c2ccccc2)nc1-c1ccccc1`, the growth in experiment [1] is 91.1%; in experiment [2] it was 105%; in experiment [3], 74.6%; in experiment [4], 105%; in [5], 82.6%; in experiment [6], 83.4%. In addition, the growth is 99.4% in experiment [7], 94.7% in experiment [8], 87.2% in [9] and 87% in experiment [10].

With `COc1c(B(O)O)cccc1-c1nc2c(F)cc3[nH]ncc3c2c2c1CCCC2`, the growth was 1.26% (active) in experiment [1]; -11.7% (active) in [2]; 15.1% in experiment [3]; 7.97% (active) in [4]; 6.02% (active) in experiment [5]; 18.2% in [6]. Moreover, the growth is 7.11% (active) in experiment [7], -0.0178% (active) in experiment [8], 5.7% (active) in experiment [9] and 17.7% in experiment [10].

Consider `COc1cccc(/C=C2\COc3ccc(O)c(O)c3C2=O)c1`, for which the growth is 12.6% in experiment [1]; -7.52% (active) in experiment [2]; 10.7% in experiment [3]; -2.7% (active) in experiment [4]; 26.9% in experiment [5]; 86.2% in [6]. Moreover, the growth in experiment [7] was -31.1% (active); in experiment [8], -28.3% (active); in experiment [9], 20.4%; in experiment [10], 2.6% (active).

With `COc1ccc(-c2cc(-c3ccc(Cl)cc3)c(C#N)c(=O)n2Cc2ccc(C(=O)Nc3ccccc3N)cc2)cc1`, the growth is 40.9% in [1]; 57.1% in experiment [2]; 92.8% in experiment [3]; 96.7% in experiment [4]; 76.3% in experiment [5]; 92.6% in experiment [6]. The growth is 78.3% in [7], 42.6% in [8], 46.2% in experiment [9] and 71.2% in experiment [10].

Turning to `CCOC(=O)c1ccc(NC(=O)c2nc(-c3cc(OC)c(OC)c(OC)c3)n(-c3ccc(Cl)cc3)n2)cc1`, the growth is 92.7% in [1]; 82.1% in experiment [2]; 91.5% in [3]; 101% in [4]; 95.4% in experiment [5]; 94.3% in experiment [6]. Moreover, the growth is 88.9% in experiment [7], 99.7% in [8], 74.5% in experiment [9] and 90.8% in experiment [10].

Take `CCc1ncnc2c1ccn2C(C)c1ccc(OC)c(F)c1` (stereo not given): the growth in experiment [1] was 16.5%; in experiment [2] it was 37.2%; in [3], 49.2%; in experiment [4], 88.1%; in experiment [5] it was 54.9%; in experiment [6] it was 53.6%. In addition, the growth in experiment [7] was 54.9%; in experiment [8] it was 34.8%; in [9], 69.2%; in experiment [10], 44.6%.

As for `CCOC(=O)c1c(NC(=O)c2cccc(C(F)(F)F)c2)sc2c(CN(C)C)c(O)ccc12`, the growth was -2.46% (active) in experiment [1]; -17.3% (active) in experiment [2]; 82.1% in experiment [3]; 89.5% in experiment [4]; 91.1% in experiment [5]; 101% in experiment [6]. The growth in [7] was 83.1%; in experiment [8], 98.5%; in experiment [9], 89.8%; in experiment [10], 79%.

For `CC(C)(Sc1cc(C(C)(C)C)c(OC(=O)CCCC(=O)O)c(C(C)(C)C)c1)Sc1cc(C(C)(C)C)c(OC(=O)CCCC(=O)O)c(C(C)(C)C)c1`, the growth was 61.6% in [1]; 21.9% in [2]; 36% in experiment [3]; 76.2% in experiment [4]; 79.6% in [5]; 91.5% in [6]. For the same compound, the growth in experiment [7] was 36.6%; in experiment [8], 21.1%; in experiment [9], 57%; in experiment [10] it was 70%.

On to `Cc1csc(Nc2nc(-c3ccccn3)nc(C(Cl)(Cl)Cl)n2)n1`, for which the growth in experiment [1] is 53.2%; in [2] it was 91.5%; in [3], 77.7%; in experiment [4] it was 108%; in [5], 83.6%; in experiment [6] it was 97.8%. Further, the growth in experiment [7] was 82.1%; in experiment [8] it was 97.4%; in experiment [9] it was 115%; in [10], 66.8%.

With `COc1cc2oc(-c3cccc(NC(=O)c4ccccc4)c3)cc(=O)c2c(OC)c1OC`, the growth is 31.6% in [1]; 26.6% in experiment [2]; 61% in experiment [3]; 100% in experiment [4]; 81.7% in experiment [5]; 104% in experiment [6]. Besides, the growth in [7] was 78.4%; in experiment [8], 84.2%; in experiment [9] it was 97.2%; in experiment [10] it was 74.5%.

With `NC(=O)CSc1oc(-c2ccccc2)nc1S(=O)(=O)c1ccc(Br)cc1`, the growth in experiment [1] is 79.3%; in experiment [2], 81.1%; in [3], 49.4%; in experiment [4], 109%; in experiment [5] it was 45.4%; in [6] it was 88.3%. Besides, the growth in [7] was 93%; in experiment [8] it was 62.5%; in experiment [9], 56.1%; in [10], 86.4%.

For `O=C(Nc1nc(-c2ccc(Cl)cc2)nc2c1sc(=S)n2-c1ccccc1)C(F)(F)F`, the growth in experiment [1] is 19.9%; in experiment [2], 51.2%; in experiment [3] it was 27.1%; in experiment [4], 62.6%; in [5] it was -53.5% (active); in experiment [6], 25.2%. Besides, the growth in experiment [7] was 32.9%; in [8], 16.8%; in [9], 11.5%; in [10], 32%.

For `N#CC1=C(c2ccccc2)Nc2c(c(-c3ccc(Cl)cc3)nn2-c2ccccc2)C12C(=O)Nc1ccc(Cl)cc12` (stereo not given), the growth is 53.9% in experiment [1]; 47.4% in experiment [2]; 84% in experiment [3]; 82.6% in experiment [4]; 87.8% in experiment [5]; 90.8% in experiment [6]. In addition, the growth in experiment [7] was 57.1%; in experiment [8], 88.1%; in [9] it was 62.2%; in experiment [10] it was 87.8%.

Consider `OCCn1cc(-c2nc(-c3c[nH]c4ncccc34)cs2)c2ccccc21`, for which the growth in experiment [1] is 53.5%; in experiment [2] it was 57.8%; in [3], 90.4%; in [4], 90.5%; in [5] it was 51.7%; in experiment [6], 70.2%. Moreover, the growth in experiment [7] is 56.1%; in [8] it was 81.7%; in experiment [9], 71.3%; in [10], 94.6%.

`CN1CCN(c2cc(Nc3cc(C4CC4)[nH]n3)nc(Nc3ccc(CC(=O)NCc4cccc(F)c4)cc3)n2)CC1`: the growth in experiment [1] was 30.3%; in [2], 54.3%; in experiment [3], 40.7%; in experiment [4], 11%; in experiment [5] it was 43.9%; in [6], 24%. For the same compound, the growth is -13.8% (active) in experiment [7], 41.7% in experiment [8], -6.93% (active) in experiment [9] and 94.4% in experiment [10].

As for `CC(O)(c1ccccc1)C(c1ccccc1)C1CCCCN1` (stereo not given), the growth in experiment [1] was 101%; in [2] it was 102%; in experiment [3] it was 101%; in experiment [4] it was 113%; in experiment [5] it was 97.9%; in [6], 113%. Besides, the growth is 80.5% in [7], 105% in [8], 107% in experiment [9] and 105% in experiment [10].

With `CC(C)(C)[Si](C)(C)OC1[C@@H](CNC(=O)NC(=O)NC(N)=O)O[C@@H](n2cnc3c(NC(=O)Nc4ccccc4)ncnc32)[C@H]1O[Si](C)(C)C(C)(C)C` (stereo not given in full), the growth in [1] is 40.8%; in [2], 69.1%; in experiment [3], 23%; in [4], 96.1%; in experiment [5] it was 66.7%; in experiment [6], 65.4%. Moreover, the growth was 78.4% in [7], 68.4% in [8], 77.1% in [9] and 85.3% in experiment [10].

Consider `CCOC(=O)C#Cc1c(C(=O)OCC)nnn1Cc1ccc([N+](=O)[O-])cc1`, for which the growth in [1] was -10.7% (active); in [2], 11.4%; in experiment [3], 63.3%; in experiment [4] it was 97.3%; in experiment [5] it was 51.2%; in experiment [6], 105%. Also, the growth was 89.6% in experiment [7], 7.55% (active) in [8], 91.2% in experiment [9] and 96.3% in [10].

For `COc1ccc(-c2cc(-c3cc(OC)c(OC)c(OC)c3)c(C#N)c(=O)n2CCCCC(=O)NO)cc1`, the growth was 13.3% in experiment [1]; 35.9% in experiment [2]; 42.4% in experiment [3]; 76.6% in [4]; 67% in experiment [5]; 87.1% in [6]. The growth was 60.2% in [7], 62.1% in experiment [8], 45% in experiment [9] and 38.8% in experiment [10].

In the case of `O=S(=O)(Nc1ccc(Cl)c(C(F)(F)F)c1)c1ccc(-c2cnc(C3CC3)o2)cc1`, the growth in experiment [1] was 3.51% (active); in experiment [2], 8.83% (active); in experiment [3], 5.21% (active); in [4], 19.2%; in experiment [5], 25.7%; in experiment [6], 0.753% (active). The growth was 24.3% in experiment [7], 9.38% (active) in [8], -1.41% (active) in experiment [9] and 2.96% (active) in [10].

Take `CCCC/C=C/[C@@H]1C[C@H]1CCO`: the growth in experiment [1] was 100%; in experiment [2], 99.3%; in experiment [3], 100%; in experiment [4] it was 89.1%; in experiment [5] it was 107%; in experiment [6] it was 91.8%. For the same compound, the growth in experiment [7] was 100%; in experiment [8], 109%; in experiment [9], 101%; in experiment [10], 104%.
